NIH3T3 tox – NIH 3T3 cell cytotoxicity. NIH 3T3 viability, CellTiter-Glo ATP luminescence, 48-72 h. Potency, µM (top dose mostly 96.7 µM), for inactives: top-dose activity change, negative = cytotoxicity, actives largely listed as inhibitors. 94,000 compounds, 4.3% hits. AID 1345082; note: nearly all actives have a fitted effect of over 55% in size
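Cells were seeded at 400 per well, treated with pin-transferred compound, and kept 48 or 72 hr at 37 °C before CellTiter-Glo addition and luminescence imaging of cellular ATP.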
SNCA expr inhib – reduces expression of the alpha-synuclein gene; 140,000 compounds, 0.17% hits; Potency, µM (doses to about 57.2 µM), without a hit: top-dose activity change, negative = inhibition, most hits filed as inhibitors; HEK-293 SNCA-luciferase knock-in, luminescence, 24 h;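 note: plate controls were DMSO cells for no effect and cell-free wells for full effect; nearly all actives have a fitted effect of over 45% in size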
SNCA viab count – counter-screen for SNCA expression inhibitors: cell viability; HEK-293-SNCA-luc viability, GF-AFC fluorescence, 24 h; Potency, µM (titrated, usually from 57.1 µM), inactives show at the highest dose activity change, negative = cytotoxicity, hits mostly cytotoxic; 150,000 compounds, 0.12% hits; AID 1671193;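 note: 0% = DMSO-treated cells and -100% = medium-only wells without cells; nearly all actives have a fitted effect of over 30% in size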
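HEK-293-SNCA-luc cells (1500/well) plated 24 h, then exposed 24 h to a dilution series; GF-AFC added 30 min at 37C, fluorescence 405/540 nm; normalised to medium-only and DMSO wells, Hill fit.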
NPR1 antag – human Npr1 receptor antagonism; P16066; HEK293 hNpr1 GloSensor cGMP, ANP-stimulated luminescence; Potency, µM (series often up to 46.3 µM), for inactives: top-dose activity change, negative = inhibition, actives largely listed as inhibitors; 76,000 compounds, 1.6% hits; calls by dose curve; note: nearly all actives have a fitted effect of over 60% in size
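HEK293 cells stably expressing human Npr1 and cGMP GloSensor pGS-40F, loaded 2 h with 2% GloSensor reagent, given compound 30 min at room temperature. Luminescence read before and 20 min after 0.1 nM hNppA.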
HEK293 tox – kills HEK 293 cells | HEK 293 viability, ATP luminescence (CellTiter-Glo), 48-72 h | Potency, µM (top dose mostly 115 µM), for inactives: top-dose activity change, negative = cytotoxicity, most hits filed as inhibitors | 94,000 compounds, 6.6% hits; note: nearly all actives have a fitted effect of over 60% in size
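250 HEK 293 cells/well; compound by pintool; incubated 48 or 72 hr at 37 degree Celsius; CellTiter-Glo added, 10 min RT, luminescence imaged.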
Luciferase inh – inhibitors of firefly (Photinus pyralis) luciferase; Potency, µM (series often up to 115 µM), hits mostly inhibitors; AID 1347043; P08659; purified P. pyralis luciferase, luminescence, biochemical; 76,000 compounds, 2.5% hits; note: nearly all actives have a fitted effect of over 65% in size
Target sequence (P08659 whole entry, looked up): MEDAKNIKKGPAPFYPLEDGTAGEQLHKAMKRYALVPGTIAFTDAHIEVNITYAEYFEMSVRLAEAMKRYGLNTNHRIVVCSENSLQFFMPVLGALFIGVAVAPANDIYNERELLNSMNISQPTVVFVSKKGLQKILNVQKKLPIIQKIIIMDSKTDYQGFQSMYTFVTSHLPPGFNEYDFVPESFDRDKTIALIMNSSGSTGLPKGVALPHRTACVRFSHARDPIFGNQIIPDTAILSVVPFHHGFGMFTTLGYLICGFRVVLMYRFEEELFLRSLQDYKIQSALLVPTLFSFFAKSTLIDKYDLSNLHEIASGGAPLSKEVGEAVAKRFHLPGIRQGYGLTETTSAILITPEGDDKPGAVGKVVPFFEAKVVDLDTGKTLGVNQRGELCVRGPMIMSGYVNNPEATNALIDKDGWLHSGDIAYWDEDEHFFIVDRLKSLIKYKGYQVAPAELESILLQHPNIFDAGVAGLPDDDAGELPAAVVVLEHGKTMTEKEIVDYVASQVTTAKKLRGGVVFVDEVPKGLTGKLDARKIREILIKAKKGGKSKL
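Purified 10nM P. pyralis luciferase with 10uM D-luciferin and 10uM ATP in 50mM Tris acetate pH 7.5, 10mM Mg acetate, 0.01% Tween-20, 0.05% BSA. qHTS titration; luminescence read by CCD imager.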
The depositor's hits bear a star; i = inactive; ? = inconclusive; nt = no result given; ! = a repeat was not active; [ ] = remark or other dose. Compounds with a hit are over-represented: about 7.4% of the library has one in this group of screens. Unless noted, calls come from the whole dose curve; as a rule, active = well fitted curve in the direction sought with a large enough effect; inconclusive = small, poorly fitted or top-dose-only effect, or another doubt; inactive = no such curve, though single readings can be large; an effect the other way counts as inactive or inconclusive. Unless noted, % is set by controls: 0 for no effect and ±100 for the full control effect; potency is the fitted concentration of half-maximal effect.

SMILES | NIH3T3 tox | SNCA expr inhib | SNCA viab count | NPR1 antag | HEK293 tox | Luciferase inh
COCCNC(=O)c1coc(COc2ccc3c(c2)C(c2ccc(C)cc2)N(C(=O)C2CC2)CC3)n1 (stereo unspecified) | ? | -5% | 8% | 2% | 25µM* | i
CC(C)(C)CN1CCOC[C@H]1c1ncc(-c2ccc(Cl)cc2)[nH]1 | 89µM* | 4%[87.6 µM] | 1%[87.6 µM] | -18%[70.6 µM] | 79µM* | i
CC(C(=O)NCCc1ccccc1)N1C(=O)COc2ccc(C(=O)COc3ccc(Cl)cc3)cc21 (stereo unspecified) | ? | -21% | -22% | -4% | 45µM* | i
Cc1ccc(NC(=O)c2cc3n(n2)CC(c2ccc4c(c2)OCO4)OC3)c(Cl)c1 (stereo unspecified) | -15% | 11% | 9% | -13% | 4% | i
O=c1cc(-c2cccnc2)oc2c(-c3ccccc3Oc3ccccc3)nccc12 | ? | 30%[87.6 µM] | ? | 3%[70.6 µM] | 100µM* | i
COc1ccc(NC(=O)C2CCc3nnc(C4CC4)n32)cc1 (stereo unspecified) | -1%[138 µM] | -2%[87.6 µM] | -3%[87.6 µM] | nt | 2%[172 µM] | nt
CN(Cc1ccccc1)C(=O)[C@H]1C[C@@H](O)[C@H](O)[C@@H]2N=C(Nc3ccc(Cl)cc3)S[C@@H]21 | -1% | ? | 3% | -2% | 5% | i
Cc1ccc(CS(=O)(=O)c2ncc(Cl)c(C(=O)Nc3nnc(C(C)C)s3)n2)cc1 | nt | ? | 25µM* | nt | nt | nt
COc1ccc(Cn2c3c(c(=O)n2Cc2ccccc2)CCN(C(=O)c2cocn2)C3)cc1 | 25µM* | 30% | 1% | 8% | i | i
O=C(NCCN[S+](=O)([O-])c1cccc(C(F)(F)F)c1)c1ccc(-c2cncnc2)cc1 | -31% | nt | nt | nt | 89µM* | nt
O=C(CCc1c[nH]c2ccccc12)Nc1ccc(-c2nnc3n2CCCC3)cc1 | -8% | -19% | 3% | 5% | -7% | i
CN(C(=O)c1ccc(C(F)(F)F)cc1)C1CCc2ccccc21 (stereo unspecified) | ? | 21%[87.6 µM] | -2%[87.6 µM] | 7%[70.6 µM] | ? | i
COc1cccc(NC(=O)c2ccc3c(c2)NC(C)(CCCCN2CCOCC2)CO3)c1 (stereo unspecified) | -30%[138 µM] | 26%[87.6 µM] | 10%[87.6 µM] | -5%[70.6 µM] | ? | ?
O=C(Nc1ccc2c(c1)CCC2)C1CCN(C(=O)c2ncn3c2COC(c2ccc(F)cc2)C3)CC1 (stereo unspecified) | i | 46% | 6% | 1% | 7% | 28µM*
CN(CCc1noc(C2CN(Cc3cccc(C#N)c3)C2)n1)C(=O)C1CCOCC1 | -28% | 29% | -6% | nt | -25% | nt
COc1ccc(-c2nc3cc(C)ccc3cc2CN2CCC(NC(C)=O)C2)cc1 (stereo unspecified) | ? | -7% | -2% | 2% | -28% | ?
CCNC(=O)Cc1c[nH]c2ncc(-c3cccnc3OC)cc12 | 89µM* | 13%[87.6 µM] | 8%[87.6 µM] | -15%[70.6 µM] | -38%[172 µM] | i
Cc1ccc(C)c(S(=O)(=O)N2CCCC(Cn3c(C)nc4cccnc43)C2)c1 (stereo unspecified) | 25µM* | -37% | -10% | ? | 40µM* | i
O=C(NCCc1ccc(Cl)cc1)c1cc(-c2ccccc2)c2nncn2n1 | ? | ? | 1% | nt | ? | nt
CN(C)C(=O)c1ccc(-c2ccc(N3CCCCCC3)nc2)cc1 | ? | 25% | -23% | -23% | 32µM* | 18µM*
COc1ccccc1-c1cccc(CN2CCC(NC(=O)c3ccccc3C)CC2)c1 | ? | nt | nt | nt | 45µM* | nt
COc1cccc(C(=O)N2CCC(N3C[C@H](O)C[C@H]3C(=O)N3CC=C(c4ccccc4)CC3)CC2)c1 | -28% | -19% | -7% | -3% | 79µM* | i
O=C(NC1CCN(c2nccc(Nc3ccccc3Cl)n2)CC1)C1CC1 | 28µM* | -18% | -1% | nt | ? | nt
Cc1ccc(-c2cn3cc(C(=O)NCC4CC4)nc3s2)cc1 | -24% | 112% | 8% | nt | -4% | nt
O=C(NC1CCN(Cc2ccc(-c3ccsc3)cc2)C1)c1ccncc1 (stereo unspecified) | ? | 14% | -14% | nt | 40µM* | nt
SMILES | NIH3T3 tox | SNCA expr inhib | SNCA viab count | NPR1 antag | HEK293 tox | Luciferase inh
O=C(Nc1cccs1)N1CCNc2cnc(Nc3cccc(C(F)(F)F)c3)nc2C1 | 79µM* | 0%[87.6 µM] | -22%[87.6 µM] | -5%[70.6 µM] | 79µM* | i
CN(C)S(=O)(=O)N1CCC(CCc2nc(C3CCOCC3)no2)CC1 | -30% | 19% | -3% | nt | ? | nt
COc1ccc(CCNC(=O)c2cc(-c3ccccc3OC)c3nncn3n2)cc1 | ? | -14% | 2% | nt | ? | nt
CN1C(=O)[C@@H]2C[C@@H](CN2C2CCC2)Oc2ccccc21 | 50µM* | -13%[87.6 µM] | -1%[87.6 µM] | -16%[70.6 µM] | 89µM* | i
C#CCNC(=O)[C@@H]1Cc2cn(CC#CC)c3cccc(c23)[C@H](CC(C)C)N1 | ? | -17%[87.6 µM] | 0%[87.6 µM] | -2%[70.6 µM] | ? | i
Cc1cccc(-n2cc(CN3CCCC(C)(O)C3)c(-c3cccc(F)c3)n2)c1 (stereo unspecified) | 89µM* | 5% | ? | 6% | ? | 18µM*
CCOc1ccccc1CNC(=O)c1cc2n(n1)CC(c1ccc(Cl)cc1)OC2 (stereo unspecified) | ? | ? | ? | -30% | 25µM* | i
COc1ccccc1CNC(=O)C1CCN(C(=O)c2ncn3c2COC(c2ccc(C)cc2)C3)CC1 (stereo unspecified) | -1% | 10% | -2% | -1% | -3% | ?
O=C(Nc1ccc(F)cc1)C1CCCN(Cc2cccc(-c3cccs3)c2)C1 (stereo unspecified) | ? | nt | nt | nt | 40µM* | nt
Cc1cc(Cl)ccc1S(=O)(=O)N1CC(c2nc(-c3ccncc3)no2)C1 | ? | -22% | 1% | 13µM* | ? | i
CN(C)CCCOCC1(C)COc2ccc(C(=O)Nc3cccc(Cl)c3)cc2N1 (stereo unspecified) | ? | 64%[87.6 µM] | 2%[87.6 µM] | -7%[70.6 µM] | 35µM* | i
COc1ccccc1Nc1ccnc(N2CCCC(C(=O)NCc3ccc(F)c(F)c3)C2)n1 (stereo unspecified) | 13µM* | -18% | -19%[12.5 µM] | nt | ? | nt
CN(CC(=O)N1CCCn2nc(-c3cccc(C(F)(F)F)c3)cc2C1)S(=O)(=O)c1ccc2c(c1)oc(=O)n2C | ? | ? | -19% | nt | 32µM* | nt
O=C(NCc1cc(F)cc(F)c1)c1ccc(N2CC3CC(C2)[C@H]2CCCC(=O)N2C3)nc1 (stereo partly specified) | -25% | 6% | 13% | 1% | -9% | i

From PubChem
